# Measurements taken from PubChem BioAssay (NCATS).
# “And” between values parts separate entries of the source, which are not always exact repeats. Equal entries are not always repeated. A number with no mark means an inactive call. Results filed as inconclusive are left out. Where a call stands in place of a potency, no number is given. The source made the active and inactive calls. Unless noted, calls come from the whole dose curve; as a rule, active = well fitted curve in the direction sought with a large enough effect; inconclusive = small, poorly fitted or top-dose-only effect, or another doubt; inactive = no such curve, though single readings can be large; an effect the other way counts as inactive or inconclusive.
# Key:
# [1] = Cell Viability - Jurkat (AID 426;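 active = dose-dependent loss of cell ATP signal giving a full or clear fitted curve, ranked by lower potency value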; note: potency is the fitted concentration of half-maximal effect); settings: qHTS
# How it was run: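 qHTS, 1536-well; Jurkat E6-1, 5000 cells/well, complete medium; cpd 40 hr, 37 °C; CellTiter-Glo 20 min RT; luminescence. AC50 by Hill fit.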
# [2] = Cell Viability - NIH 3T3 (AID 541); settings: NIH 3T3 cell viability, qHTS; activity change, negative = cytotoxicity: at 92.2 µM (top of the series); note: nearly all actives have a fitted effect of over 25% in size; note: potency is the fitted concentration of half-maximal effect
# How it was run: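 Luminescent ATP signal (CellTiter-Glo) served as the viability read-out after NIH 3T3 cells were exposed to compounds over a concentration range for 40 hr at 37 °C. Hill-equation modelling of concentration-response data gave AC50.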
# [3] = Cell Viability - Mesenchymal (AID 546); settings: mesenchymal cells viability, qHTS; series mostly up to 91.7 µM;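 note: cells exposed to compound for 40 hours before reading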; note: potency is the fitted concentration of half-maximal effect
# How it was run: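 Normal human renal glomerulus-derived kidney mesenchymal cells, 1000 per well in complete medium, were treated with compounds for 40 hr at 37 °C. Viability was read as intracellular ATP by CellTiter-Glo luminescence; AC50 values came from Hill-equation fits of qHTS concentration-response data.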
# [4] = Cellular Toxicity (caspase-3) MRC-5 (AID 659); settings: MRC-5 cells, luminescence, normalized: DMSO 0%, 10 µM staurosporine 100%; series mostly up to 91.7 µM
# How it was run: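 Luminescence from caspase-cleaved aminoluciferin substrate (Caspase-Glo 3/7, 1 hr RT) reports caspase 3/7 activity in MRC-5 lung fibroblasts after 16 hr compound exposure. Normalized to DMSO basal and 10 uM staurosporine as 100%; AC50 from Hill fits.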
# [5] = Cellular Toxicity (caspase-3) NIH 3T3 (AID 666); settings: NIH 3T3 caspase-3 activation, apoptosis/toxicity; series mostly up to 92.2 µM;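 note: caspase signal read after 16 h compound exposure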; note: potency is the fitted concentration of half-maximal effect
# How it was run: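 Luminescence from aminoluciferin released by caspase-3/7 cleavage of a peptide substrate served as read-out. Mouse fibroblast NIH 3T3 cells were exposed to compounds over a concentration range for 16 hours, and AC50 values came from standard Hill modelling.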
# [6] = MultiTox-Fluor Cytotoxicity Assay - LYMP1-001 - Dead Cells (AID 946); settings: LYMP1-001 lymphoblastoid cells, dead-cell protease fluorescence; series mostly up to 92.2 µM
# How it was run: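 Seed 2500 LYMP1-001 cells/well, incubate 5 hr at 37 C; add compound, 16 hr at 37 C; add MultiTox-Fluor reagent, 60 min RT; read dead-cell fluorescence Ex/Em=485/520. Normalize to DMSO and 15 uM tetraoctylammonium bromide.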
# [7] = MultiTox-Fluor Cytotoxicity Assay - LYMP1-002 - Live Cells (AID 955); settings: LYMP1-002 lymphoblastoid live-cell protease fluorescence viability; series mostly up to 46.1 µM
# How it was run: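 Read-out is live-cell protease activity (cell-permeant GF-AFC substrate, fluorescence Ex/Em=405/510), where a decrease indicates acute toxicity. Human lymphoblastoid cells were treated 16 hours at 37 C in a concentration series, and AC50 values came from standard Hill modelling.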
# [8] = Cell Viability - LYMP1-003 - Assay at 24 hr (AID 963); settings: LYMP1-003 lymphoblastoid cell viability; series mostly up to 92.2 µM
# How it was run: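 Cells seeded at 2500/well, 5 hr at 37 C; compounds added; 24 hr at 37 C; CellTiter-Glo added, 30 min room temperature; luminescence read. Decrease in ATP taken as cytotoxicity, AC50 from Hill modelling.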
# [9] = Cell Viability - LYMP2-015 (AID 971); settings: LYMP2-015 lymphoblastoid cell viability; series mostly up to 92.2 µM; note: nearly all actives have a fitted effect of over 55% in size; note: potency is the fitted concentration of half-maximal effect
# How it was run: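 Luminescent ATP read-out (CellTiter-Glo) served as the viability measure after lymphoblastoid cells were exposed to compounds for 24 hours at 37 C. Concentration-response data were fitted with the Hill equation to give AC50.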
# [10] = Cell Viability - LYMP2-024 (AID 988); settings: LYMP2-024 lymphoblastoid cell viability; series mostly up to 92.2 µM; note: nearly all actives have a fitted effect of over 60% in size; note: potency is the fitted concentration of half-maximal effect
# How it was run: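 Steps: seed 2500 cells/well, 5 hr 37 C; add compound, 24 hr 37 C; add CellTiter-Glo, 30 min room temperature; read luminescence. AC50 derived by Hill modelling of concentration-dependent ATP loss.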
# [11] = Cell Viability - LYMP1-002 - Assay at 24 hr (AID 993); settings: LYMP1-002 lymphoblastoid cells viability; series mostly up to 92.2 µM
# How it was run: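 Cells plated 2500/well, 5 hr 37 C; compounds added, 24 hr 37 C; CellTiter-Glo added, 30 min RT; luminescence read. Tetraoctylammonium bromide positive control. Hill-equation AC50.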
# [12] = biological target: Vitamin D3 receptor (Homo sapiens) (UniProt P11473); assay: qHTS assay for small molecule agonists of vitamin D receptor signaling (AID 588543; calls by dose curve); settings: HEK293T VDR-UAS-bla, beta-lactamase ratio, 16 h; series mostly up to 76.8 µM
# How it was run: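 Reporter cells (HEK293T, VDR-UAS-bla) were seeded in medium with 2% charcoal-stripped serum and incubated 5 h, then compounds in concentration series were added for 16 h at 37 °C. Stimulation was scaled between DMSO basal and 50 nM 1α,25-dihydroxyvitamin D3.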
# [13] = qHTS assay for small molecule disruptors of the mitochondrial membrane potential - 5 hr assay (AID 651755; calls by dose curve; note: nearly all actives have a fitted effect of over 40% in size; note: potency is the fitted concentration of half-maximal effect); settings: JC-1-type ratio dye; series mostly up to 92.2 µM
# How it was run: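 HepG2 cells, attached overnight at 37C, were exposed to compound or DMSO for 5 hr at 37C, 5% CO2. Mito-MPS dye was then added for 30 min, and fluorescence read at 490/535 nm (monomers) and 540/590 nm (aggregates).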
# [14] = biological target: Peroxisome proliferator-activated receptor alpha (Homo sapiens) (UniProt Q07869); assay: qHTS assay for small molecule agonists of the peroxisome proliferator-activated receptor alpha (PPARalpha) signaling pathway (AID 651778); settings: PathHunter PPARalpha complementation, chemiluminescence, 6 h; hits give high values
# How it was run: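 Cells plated at 2,000/well and held overnight at 37 C, 5% CO2, then compound added by pin tool for 6 hr; after PathHunter detection reagent and 60 min at room temperature, chemiluminescence from enzyme complementation was read.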
# [15] = biological target: Nuclear receptor ROR-gamma (Homo sapiens) (UniProt P51449); assay: qHTS assay for small molecule antagonists of the retinoid-related orphan receptor gamma (ROR-gamma) signaling pathway (AID 651802); settings: ROR-gamma antagonist cell reporter assay; series mostly up to 92.2 µM;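 note: luciferase reporter luminescence driven by ROR response element; nearly all actives have a fitted effect of over 60% in size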
# How it was run: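 CHO, TET-inducible ROR + RORE-LUC reporter, 1536-well qHTS. Compound pinned, doxycycline added, 16hr 37C/5% CO2. ONE-Glo, 30 min RT, luminescence; signal drop scored as antagonism.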
# [16] = qHTS assay for small molecule antagonists of the retinoid-related orphan receptor gamma (ROR-gamma) signaling pathway - cell viability counter screen (AID 720652; active = well fitted curve in the direction sought with a large enough effect in the repeat runs; an effect the other way counts as inactive or inconclusive;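 note: compound exposure lasted 16 hr before ATP read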; note: potency is the fitted concentration of half-maximal effect); settings: RORgamma reporter cell line viability counter screen; series mostly up to 92.2 µM
# How it was run: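 Luminescence from CellTiter-Glo after 30 min at room temperature reported cellular ATP as the cytotoxicity measure. Cells were the CHO reporter line with doxycycline-induced ROR-gamma expression, exposed to compound for 16 hr at 37 C.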
# [17] = qHTS assay for small molecule agonists of the antioxidant response element (ARE) signaling pathway measured by Nrf2-dependant transcriptional activity - cell viability counter screen (AID 720653; active = well fitted curve in the direction sought with a large enough effect in the repeat runs; an effect the other way counts as inactive or inconclusive); settings: ARE-bla HepG2 viability, CellTiter-Glo ATP luminescence, 16 h; hits give low values
# How it was run: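 ARE-bla HepG2 cells (2,000/well) rested 5 hrs at 37C/5% CO2, then exposed to compounds in DMSO for 16 hrs. Viability was read in the same wells as intracellular ATP by luminescence, 30 min at room temperature after reagent addition.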
# [18] = qHTS assay for cell viability of the p53RE-bla HCT-116 cell line (AID 743292); settings: p53RE-bla HCT-116 viability, ATP luminescence, 16 h; series mostly up to 95 µM; note: nearly all actives have a fitted effect of over 55% in size
# How it was run: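 ATP-based luminescence, 16 h compound exposure at 37 C, p53RE-bla HCT-116 cells at 4,000/well.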
# [19] = biological target: Nuclear receptor subfamily 1 group I member 2 (Rattus norvegicus) (UniProt Q9R1A7); assay: qHTS assay for small molecule activators of the rat pregnane X receptor (rPXR) signaling pathway (AID 651751; call rule not given here); settings: rPXR reporter cells, luciferase (One-Glo), 24 h
# [20] = Cell Viability - LYMP2-016 (AID 984); settings: LYMP2-016 lymphoblastoid cell viability, qHTS; series mostly up to 92.2 µM; note: nearly all actives have a fitted effect of over 55% in size
# How it was run: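 Cells were seeded at 2500 per well and rested 5 hr before a 24 hr compound exposure at 37 C. Viability was then gauged as cellular ATP by luciferase luminescence, with AC50 values fitted to the Hill equation.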
# Chain of Peroxisome proliferator-activated receptor alpha (Homo sapiens) (Q07869 whole entry, looked up): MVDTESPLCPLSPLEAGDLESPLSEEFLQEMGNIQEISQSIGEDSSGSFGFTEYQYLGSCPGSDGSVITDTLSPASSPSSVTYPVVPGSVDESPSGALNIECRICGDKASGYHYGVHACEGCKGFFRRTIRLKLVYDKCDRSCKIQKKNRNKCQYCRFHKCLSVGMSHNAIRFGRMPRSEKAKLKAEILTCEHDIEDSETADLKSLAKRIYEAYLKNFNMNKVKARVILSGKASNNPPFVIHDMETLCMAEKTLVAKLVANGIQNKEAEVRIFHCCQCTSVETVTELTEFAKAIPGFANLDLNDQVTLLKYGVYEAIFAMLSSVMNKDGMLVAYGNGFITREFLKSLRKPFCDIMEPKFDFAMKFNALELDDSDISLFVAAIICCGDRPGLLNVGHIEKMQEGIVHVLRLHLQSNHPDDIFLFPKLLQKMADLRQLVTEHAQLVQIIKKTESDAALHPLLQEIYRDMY
# Chain of Nuclear receptor subfamily 1 group I member 2 (Rattus norvegicus) (Q9R1A7 whole entry, looked up): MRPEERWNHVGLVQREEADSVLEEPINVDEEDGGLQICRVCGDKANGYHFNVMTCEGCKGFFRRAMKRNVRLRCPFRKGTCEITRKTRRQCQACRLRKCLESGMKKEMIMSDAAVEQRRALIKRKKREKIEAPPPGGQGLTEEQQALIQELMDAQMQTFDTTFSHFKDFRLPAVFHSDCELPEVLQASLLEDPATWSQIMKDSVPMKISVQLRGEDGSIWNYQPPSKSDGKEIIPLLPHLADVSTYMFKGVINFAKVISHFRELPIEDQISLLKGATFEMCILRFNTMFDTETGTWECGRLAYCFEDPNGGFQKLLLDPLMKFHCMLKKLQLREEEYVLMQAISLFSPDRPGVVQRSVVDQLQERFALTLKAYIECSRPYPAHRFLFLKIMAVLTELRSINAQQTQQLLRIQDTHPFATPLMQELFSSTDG
# Chain of Vitamin D3 receptor (Homo sapiens) (P11473 whole entry, looked up): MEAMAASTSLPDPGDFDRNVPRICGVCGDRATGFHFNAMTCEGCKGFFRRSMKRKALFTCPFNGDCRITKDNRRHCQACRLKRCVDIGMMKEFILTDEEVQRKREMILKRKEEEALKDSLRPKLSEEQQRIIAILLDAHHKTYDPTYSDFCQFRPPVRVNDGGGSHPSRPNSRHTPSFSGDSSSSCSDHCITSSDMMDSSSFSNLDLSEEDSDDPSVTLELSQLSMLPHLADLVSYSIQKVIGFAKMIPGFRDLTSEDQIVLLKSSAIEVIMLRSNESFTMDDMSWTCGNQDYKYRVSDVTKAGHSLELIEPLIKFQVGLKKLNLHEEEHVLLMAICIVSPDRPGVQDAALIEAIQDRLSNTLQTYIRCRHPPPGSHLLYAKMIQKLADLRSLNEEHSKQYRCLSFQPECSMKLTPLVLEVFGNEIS
# Chain of Nuclear receptor ROR-gamma (Homo sapiens) (P51449 whole entry, looked up): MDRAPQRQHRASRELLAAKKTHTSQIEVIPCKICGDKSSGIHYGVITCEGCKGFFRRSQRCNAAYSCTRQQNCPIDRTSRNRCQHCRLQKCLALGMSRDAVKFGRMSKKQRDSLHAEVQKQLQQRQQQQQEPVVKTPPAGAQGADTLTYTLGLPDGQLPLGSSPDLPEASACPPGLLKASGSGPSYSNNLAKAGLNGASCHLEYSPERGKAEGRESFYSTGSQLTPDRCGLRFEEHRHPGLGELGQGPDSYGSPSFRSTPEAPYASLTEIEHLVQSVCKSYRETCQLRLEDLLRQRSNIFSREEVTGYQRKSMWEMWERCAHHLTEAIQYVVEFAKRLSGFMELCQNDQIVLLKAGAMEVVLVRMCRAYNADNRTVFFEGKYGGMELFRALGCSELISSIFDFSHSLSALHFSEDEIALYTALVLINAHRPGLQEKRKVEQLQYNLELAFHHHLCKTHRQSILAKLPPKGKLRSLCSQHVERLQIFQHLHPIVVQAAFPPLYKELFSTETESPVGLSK
smiles,measurement,setting,value
O=C(O)CBr,Potency,[1],> 92 µM
same,Potency,[2],inactive
same,Potency,[3],inactive
same,outcome,[4],inactive
same,Potency,[5],inactive
same,outcome,[6],inactive
same,outcome,[7],inactive
same,outcome,[8],inactive
same,Potency,[9],inactive
same,Potency,[10],inactive
same,Potency,[11],inactive
same,outcome,[12],inactive
same,Potency,[13],inactive
same,max response,[14],2.06%
same,Potency,[15],inactive
same,Potency,[16],inactive
same,max response,[17],9.96%
same,Potency,[18],inactive
same,max response,[19],2.42%
Nc1cc(Cl)ccc1O,Potency,[3],inactive
same,outcome,[4],inactive
same,Potency,[5],inactive
same,outcome,[6],inactive
same,outcome,[7],inactive
same,outcome,[8],inactive
same,Potency,[20],inactive
same,Potency,[10],inactive
same,Potency,[11],inactive
same,outcome,[12],inactive
same,Potency,[13],33.5 µM (active)
same,max response,[14],0.902%
same,Potency,[15],inactive
same,max response,[17],-22.1%
same,Potency,[18],inactive
CC(C)OS(C)(=O)=O,Potency,[1],> 92 µM
same,Potency,[2],inactive
same,Potency,[3],inactive
same,outcome,[4],inactive
same,Potency,[5],inactive
same,outcome,[6],inactive
same,outcome,[7],inactive
same,outcome,[8],inactive
same,Potency,[20],inactive
same,Potency,[10],inactive
same,Potency,[11],inactive
same,outcome,[12],inactive
same,Potency,[13],inactive
same,max response,[14],-9.26%
same,Potency,[16],inactive
same,max response,[17],-6.13%
same,Potency,[18],inactive
same,max response,[19],-0.369%
O=[N+]([O-])/C=C/c1ccccc1,Potency,[1],9.79 µM (active)
same,Potency,[2],15.8 µM (active)
same,Potency,[3],25.1 µM (active)
same,outcome,[4],inactive
same,Potency,[5],25.1 µM (active)
same,outcome,[8],inactive
same,Potency,[9],39.8 µM (active)
same,Potency,[10],39.8 µM (active)
same,Potency,[11],inactive
same,outcome,[12],inactive
same,Potency,[13],inactive
same,Potency,[15],inactive
same,Potency,[16],37.6 µM (active)
same,Potency,[18],inactive
Oc1cccc(Cl)c1Cl,Potency,[1],> 92 µM
same,Potency,[2],inactive
same,Potency,[3],inactive
same,outcome,[4],inactive
same,Potency,[5],inactive
same,outcome,[6],inactive
same,outcome,[8],inactive
same,Potency,[9],inactive
same,Potency,[20],inactive
same,Potency,[10],inactive
same,Potency,[11],inactive
same,Potency,[13],inactive
same,max response,[14],-2.6%
same,Potency,[15],inactive
same,Potency,[16],inactive
same,Potency,[18],inactive
same,max response,[19],-2.09%
CCCCCOC(=O)c1ccccc1C(=O)OCCCCC,Potency,[1],> 92 µM
same,Potency,[2],inactive
same,outcome,[4],inactive
same,Potency,[5],inactive
same,outcome,[6],inactive
same,outcome,[7],inactive
same,outcome,[8],inactive
same,Potency,[9],inactive
same,Potency,[20],inactive
same,Potency,[11],inactive
same,outcome,[12],inactive
same,Potency,[13],inactive
same,max response,[14],-4.34% and -0.557%
same,Potency,[15],inactive
same,Potency,[16],inactive
same,max response,[17],0.29% and 4.72%
same,max response,[19],4.64% and 1.43%
O=[N+]([O-])c1cc(Cl)c(Cl)c(Cl)c1,"activity change, negative = cytotoxicity",[2],-119% (active)
same,Potency,[3],inactive
same,Potency,[5],25.1 µM (active)
same,outcome,[6],inactive
same,outcome,[7],inactive
same,outcome,[8],inactive
same,Potency,[9],inactive
same,Potency,[20],inactive
same,Potency,[10],inactive
same,Potency,[11],inactive
same,outcome,[12],inactive
same,Potency,[13],inactive
same,max response,[14],-4.23%
same,Potency,[15],inactive
same,Potency,[16],inactive
same,max response,[17],-3.56%
same,Potency,[18],inactive
same,max response,[19],-3.17%
